Reference: PubChem BioAssay (Tox21)
Several values for one entry are separate records, joined by “and”; a condition that tells them apart may be missing. Equal values may be shown once. Inconclusive results are not listed. A call without a number means that no potency is given here. Some structures have more than one record in an assay (separate samples or runs), and their calls can disagree. Activity calls are given as the source filed them. Unless noted, calls follow the shape of the dose curve; as a rule, active = well fitted curve in the direction sought with a large enough effect in the repeat runs; inconclusive = weak or mixed curves; inactive = no such curve, though single readings can be large; an effect the other way counts as inactive or inconclusive.

What was measured:
[1] = qHTS assay to identify small molecule antagonists of the glucocorticoid receptor (GR) signaling pathway - cell viability counter screen (AID 720693); also: nearly all actives have a fitted effect of over 55% in size; also: potency is read from the fitted curve at half-maximal effect
[2] = qHTS assay for identifying genotoxic compounds that show differential cytotoxicity against isogenic chicken DT40 cell lines with known DNA damage response pathways - wild type cell line (AID 743012); also: nearly all actives have a fitted effect of over 60% in size; also: potency is read from the fitted curve at half-maximal effect
Procedure, shortened: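 Parental DNA repair-proficient DT40 cells, 300 per well, were pre-incubated ~0.5 h at 37 C/5% CO2, pin-dosed with compounds in DMSO, then incubated 40 h. Viability was read as CellTiter-Glo luminescence after 30 min at room temperature.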

[3] = qHTS assay for identifying genotoxic compounds that show differential cytotoxicity against isogenic chicken DT40 cell lines with known DNA damage response pathways - Rev3 mutant cell line (AID 743014); also: nearly all actives have a fitted effect of over 55% in size; also: potency is read from the fitted curve at half-maximal effect
[4] = qHTS assay to identify small molecule antagonists of the androgen receptor (AR) signaling pathway - cell viability counter screen (AID 743033; also: nearly all actives have a fitted effect of over 45% in size; also: potency is read from the fitted curve at half-maximal effect)
[5] = biological target: Androgen receptor (Homo sapiens) (UniProt P10275); assay: qHTS assay to identify small molecule agonists of the androgen receptor (AR) signaling pathway using the MDA cell line (AID 743040; also: nearly all actives have a fitted effect of over 20% in size; also: potency is read from the fitted curve at half-maximal effect)
Procedure, shortened: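 After a 5 h incubation at 37C and 0% CO2, MDA-kb2 reporter cells were dosed with compounds in DMSO and kept 16 h under the same conditions. Luciferase activity was then read as luminescence with ONE-Glo.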

[6] = qHTS assay to identify small molecule antagonists of the androgen receptor (AR) signaling pathway using the MDA cell line - cell viability counter screen (AID 743041; also: nearly all actives have a fitted effect of over 45% in size)
Procedure, shortened: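 R1881-driven MDA-kb2 AR-luc cells, 3,000/well, were dosed with library compounds for 16 h; cell health came from CellTiter-Fluor fluorescence in the reporter wells.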

[7] = biological target: Androgen receptor (Homo sapiens) (UniProt P10275); assay: qHTS assay to identify small molecule antagonists of the androgen receptor (AR) signaling pathway using the MDA cell line (AID 743042; also: nearly all actives have a fitted effect of over 55% in size; also: potency is read from the fitted curve at half-maximal effect)
Procedure, shortened: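 Antagonist mode: compounds plus R1881 agonist added to MDA-kb2 AR-luc cells, incubated 16 h at 37C. Luciferase reporter luminescence quantified, with multiplexed CellTiter-Fluor readout for cell viability.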

[8] = qHTS assay to identify small molecule antagonists of the thyroid receptor (TR) signaling pathway - cell viability counter screen (AID 743064); also: nearly all actives have a fitted effect of over 50% in size; also: potency is read from the fitted curve at half-maximal effect
Procedure, shortened: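 In-well cytotoxicity read by CellTiter-Fluor (30 min, 37 C) following 23.5 h exposure of GH3 cells bearing a TRE-luciferase sensor. Compounds were added alongside 1 nM (final) T3 to drive TR transactivation.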

[9] = qHTS assay for identifying genotoxic compounds that show differential cytotoxicity against isogenic chicken DT40 cell lines with known DNA damage response pathways - Rad54/Ku70 mutant cell line (AID 743015); also: nearly all actives have a fitted effect of over 60% in size; also: potency is read from the fitted curve at half-maximal effect
[10] = biological target: Androgen receptor (Homo sapiens) (UniProt P10275); assay: qHTS assay to identify small molecule agonists of the androgen receptor (AR) signaling pathway (AID 743036; active = well fitted activation curve with a large enough effect in the signal ratio in the repeat runs, with a control signal flat, not every such curve was filed as active; the % refers to the signal ratio; also: potency is read from the fitted curve at half-maximal effect)
Procedure, shortened: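 Activation was read as beta-lactamase FRET signal from LiveBLAzer B/G substrate, added for 2 h at room temperature. Before that, GeneBLAzer AR-UAS-bla GripTite (HEK293) cells had 16 h compound exposure at 37C.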

Androgen receptor (Homo sapiens), sequence (P10275 whole entry, looked up): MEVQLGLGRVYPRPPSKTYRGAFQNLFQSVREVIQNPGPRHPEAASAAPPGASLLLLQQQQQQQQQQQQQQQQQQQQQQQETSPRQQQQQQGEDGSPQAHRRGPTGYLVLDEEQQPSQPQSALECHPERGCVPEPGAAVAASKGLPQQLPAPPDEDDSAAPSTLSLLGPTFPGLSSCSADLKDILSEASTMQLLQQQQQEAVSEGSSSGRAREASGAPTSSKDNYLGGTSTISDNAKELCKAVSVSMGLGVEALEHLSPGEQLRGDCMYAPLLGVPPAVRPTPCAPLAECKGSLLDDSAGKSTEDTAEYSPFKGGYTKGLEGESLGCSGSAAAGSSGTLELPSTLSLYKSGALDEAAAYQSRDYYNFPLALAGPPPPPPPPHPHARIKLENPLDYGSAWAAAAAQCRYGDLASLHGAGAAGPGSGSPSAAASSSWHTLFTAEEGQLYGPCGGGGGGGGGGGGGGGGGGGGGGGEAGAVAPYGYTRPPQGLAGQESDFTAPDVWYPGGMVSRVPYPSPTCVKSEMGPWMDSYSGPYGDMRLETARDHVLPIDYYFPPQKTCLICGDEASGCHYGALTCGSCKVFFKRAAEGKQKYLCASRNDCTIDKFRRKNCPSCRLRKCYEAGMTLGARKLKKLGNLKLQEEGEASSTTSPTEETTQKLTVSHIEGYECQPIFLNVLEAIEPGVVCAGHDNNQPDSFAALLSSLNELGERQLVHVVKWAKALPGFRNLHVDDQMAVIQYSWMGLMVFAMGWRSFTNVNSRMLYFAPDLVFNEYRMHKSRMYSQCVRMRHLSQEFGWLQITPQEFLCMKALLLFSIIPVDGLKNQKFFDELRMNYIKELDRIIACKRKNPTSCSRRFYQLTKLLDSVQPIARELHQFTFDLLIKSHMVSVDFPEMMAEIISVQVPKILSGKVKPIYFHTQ

| Structure (SMILES) | Potency [1] | Potency [2] | Potency [3] | Potency [4] | Potency [5] | Potency [6] | Potency [7] | Potency [8] | Potency [9] | Potency [10] |
| --- | --- | --- | --- | --- | --- | --- | --- | --- | --- | --- |
| CCOC(=O)CC(=O)CCl | inactive | 61.1 µM (active) | 19.3 µM (active) | inactive | inactive | inactive | inactive | 61.1 µM (active) | – | – |
| CC(C)OC(=O)C(O)(c1ccc(Cl)cc1)c1ccc(Cl)cc1 | inactive | 8.63 µM (active) | 6.86 µM (active) | – | – | – | – | 61.1 µM (active) | 7.7 µM (active) | – |
| Oc1c(Br)c(Br)c(Br)c(Br)c1Br | inactive | inactive | inactive | – | inactive | inactive | inactive | – | inactive | inactive |
| CCN | inactive | inactive | inactive | inactive | – | – | – | inactive | inactive | – |
| ClC1=C(Cl)C2(Cl)C3C(Cl)C(Cl)CC3C1(Cl)C2(Cl)Cl (configuration not stated) | inactive | inactive and 21.7 µM (active) | 30.6 µM (active) | 49 µM (active) | inactive | inactive | inactive | 21.6 µM (active) and 24.3 µM (active) | – | inactive |
| C[C@]12Cc3nonc3C[C@@H]1CC[C@@H]1[C@@H]2CC[C@@]2(C)[C@H]1CC[C@]2(C)O | inactive | 11.9 µM (active) | 13.3 µM (active) | – | 0.0019 µM (active) | – | 29.8 µM (active) | 29.8 µM (active) | – | 0.0038 µM (active) |
| CC(=O)c1cc(C(C)(C)C)cc2c1CCC2(C)C | inactive | inactive | inactive | inactive | – | inactive | – | 43.3 µM (active) | – | – |
| CC(c1ccc(O)cc1)c1ccc(O)cc1 | inactive | inactive | inactive | inactive | – | – | – | inactive | inactive | – |
| CC1(C)CC/C(=C/c2ccc(Cl)cc2)C1(O)Cn1cncn1 (configuration not stated) | inactive | 21.6 µM (active) | 60.8 µM (active) | – | 9.63 µM (active) | – | – | – | 55.2 µM (active) | – |
| ClC(Cl)=C(Cl)Cl | inactive | inactive | inactive | inactive | – | inactive | – | inactive | inactive | – |
| CCC(C)c1cc([N+](=O)[O-])cc([N+](=O)[O-])c1OC(=O)C=C(C)C (configuration not stated) | inactive | 21.7 µM (active) | 27.3 µM (active) | – | inactive | – | – | – | 19.3 µM (active) | – |
| CC(C)CC(C)Nc1ccc(Nc2ccccc2)cc1 (configuration not stated) | 48.2 µM (active) | 26.8 µM (active) | 16.9 µM (active) | 21.5 µM (active) | – | – | – | 42.5 µM (active) | 15.1 µM (active) | – |
| O=C1NCN(c2ccccc2)C12CCN(CC1COc3ccccc3O1)CC2 (configuration not stated) | inactive | 23.7 µM (active) | inactive | inactive | – | inactive | – | – | – | – |
| Oc1ccc(C(=C(Cl)Cl)c2ccc(O)cc2)cc1 | inactive | inactive | inactive | inactive | – | – | – | inactive | inactive | – |
| CCCCCCCCCC[N+](C)(C)CCCCCCCCCC | 24.5 µM (active) | 668 nM (active) and 433 nM (active) | 841 nM (active) and 433 nM (active) | 16.9 µM (active) and 19.5 µM (active) | – | – | – | 5.96 µM (active) and 12.2 µM (active) | 1.06 µM (active) and 344 nM (active) | – |
| CC(C)[C@H](C(=O)OC(C#N)c1cccc(Oc2ccccc2)c1)c1ccc(OC(F)F)cc1 (some centres not stated) | inactive | 24.3 µM (active) | 34.4 µM (active) | inactive | – | – | – | inactive | – | – |
| CCN(CC)c1c([N+](=O)[O-])cc(C(F)(F)F)c(N)c1[N+](=O)[O-] | – | – | – | – | – | – | – | – | – | inactive |
| CNC(C)Cc1ccc2c(c1)OCO2 (configuration not stated) | – | – | – | – | – | – | – | – | – | inactive |
| BrCBr | inactive | – | – | inactive | – | inactive | – | inactive | – | – |
| COc1cc(C=O)cc2c1[C@H](COC(N)=O)[C@]1(OC(C)=O)ON2C[C@H]2[C@@H]1N2C(C)=O | 0.49 µM (active) | 0.0154 µM (active) | – | – | – | – | – | 0.864 µM (active) | – | – |
| Oc1c(Cl)c(Cl)cc(Cl)c1Cl | inactive | 66.7 µM (active) | – | – | inactive | – | – | – | – | – |
| FC(F)(F)c1cccc(C2=CCN(CCc3ccc4ccccc4c3)CC2)c1 | inactive | – | – | inactive | – | inactive | – | inactive | – | – |
| Nc1ccccc1C(=O)OC/C=C/c1ccccc1 | inactive | – | – | – | – | inactive | – | – | – | – |
| C=CCC1=C(C)C(OC(=O)C2C(C=C(C)C)C2(C)C)CC1=O (configuration not stated) | 46.3 µM (active) | 10.3 µM (active) | – | – | – | – | – | 49.3 µM (active) | – | – |
| N#CC(Cl)Cl | inactive | – | 59.5 µM (active) | – | – | inactive | inactive | 59.5 µM (active) | – | – |
| CCC(C)(C)C(=O)OC1=C(c2ccc(Cl)cc2Cl)C(=O)OC12CCCCC2 | inactive | – | – | inactive | inactive | inactive | inactive | – | – | inactive |
| COP(=S)(OC)Oc1cc(Cl)c(Br)cc1Cl | inactive | – | 61.1 µM (active) | – | inactive | inactive | – | inactive | – | – |
